# Experimental data: the supplement of paper PMC6555819
# Key:
# Assay in all cases: PBM binding z-score (relative to random genomic background probes); higher = stronger binding; sequences stand for … in GC…GCGATTGACAGCGTAGAATGAAGG
# [1] = test system: RARb homodimer (NR concentration 270 nM)
# Method in brief: (§1)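 Binding z-scores take random background probes as their reference. They come from custom Agilent 4×180K protein-binding microarrays incubated 1 h with ligand-free nuclear receptor dimers, with antibodies against each partner (one per run) detecting binding. Scanned fluorescence was regression-normalized.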
# [2] = test system: RARg:RXRa (NR concentration 270 nM, RXRa partner concentration 90 nM)
# Method in brief: as §1
# [3] = test system: RARg homodimer (NR concentration 270 nM)
# Method in brief: as §1
# [4] = test system: RXRa DBDmut IVT, anti-RXR (DBD mutation: RXRa K156A/R161A, NR concentration 90 nM)
# Method in brief: as §1
# [5] = test system: RXRa homodimer (NR concentration 180 nM)
# Method in brief: as §1
# [6] = test system: THRa:RXRa (NR concentration 90 nM, RXRa partner concentration 90 nM)
# Method in brief: as §1
# [7] = test system: THRa homodimer (NR concentration 90 nM)
# Method in brief: as §1
# [8] = test system: VDR homodimer (NR concentration 270 nM)
# Method in brief: as §1
Sequence,PBM binding z-score [1],PBM binding z-score [2],PBM binding z-score [3],PBM binding z-score [4],PBM binding z-score [5],PBM binding z-score [6],PBM binding z-score [7],PBM binding z-score [8]
CGAACTAGGTCAGAACAGGACAGTGATGGATGAT,2.11,2.39,2.83,0.564,1.13,3.48,0.141,0.283
TGAATGAGGGTAAAGATCAGGGAACGTGGCGTCG,-0.018,0.443,0.391,-0.234,1.07,0.432,-0.386,-0.201
CATACAGGGGCAGCTAGGCCAGAGTAGGGACGGC,0.473,0.498,1.02,-0.381,-0.153,0.05,-0.63,-0.506
ATCTCAAGGTAAGACTCAGTTCAGTGAAGAACGC,0.641,0.668,0.469,0.363,0.542,1.36,0.884,1.5
GCTCGGAGGAAAAGGTCAGAGCTTTGTCCGTAGA,4,4.34,4.89,-0.162,4.74,2.22,-0.291,-0.277
TATACAGGGTCAAACGCCAGAGTACGAATGTCGA,3.44,5.93,5.27,3.62,6.88,3.56,0.861,4.28
TCTATTAGTTGAAGGGCAACCGACGAGTCCGTTT,1.41,0.635,0.786,1.57,0.701,0.419,0.09,1.87
GGTGCTAGGTCAGGTTGGTCAGCTAACGGGTACG,3.2,2.9,4.21,0.112,1.38,1.94,1.19,0.971
CAAACTAGGTCAAAGGTCGAAGTCGAGCCAACCA,3.9,7.26,5.75,2.51,8.7,4.01,0.604,1.73
CGCCCAAGGTCAATGCTAGGTCAGTGAAAGCATT,5.07,7.39,6.43,2.91,5.06,4.28,2.72,2.51
CCAACTAGGTCACAGAGGTCAAAGTCCGTGCGTA,5.91,7.44,8.06,3.39,7.77,4.66,3.24,6.85
TAGCCTAGGTCAGGGGCCAGTATACCACGCGAAC,2.47,3.16,3.82,-0.891,2.16,1.91,0.583,-0.245
TGTCAAAGTTCAAAGGTAACGTGAGTATCCACAC,4.01,6.45,6.06,4.32,7.77,3.39,-0.326,4.31
TCTAGTTTGTCAAAGGTCACACACTCGAAATGCG,4.86,6.06,5.71,2.14,6.98,4.07,1.98,2.58
CCTTACGGGTCACTCCAGGGTATAGCATCGGAGT,2.55,4.23,4.17,0.964,4.2,4.35,-0.222,0.88
CCTCGGAGGACAACAGGAGGTCAGAGATGCCAGA,3.66,3.42,3.31,0.124,1.95,2.83,1.02,1.41
CAAACTAGGTCACGAAAGGTCAAAGACGAATGAC,5.96,7.75,8.37,2.55,8.19,5.15,2.72,3.52
TAGCCTTGGTCAGATCGGGCCAGTATACGCTATA,-0.204,-0.284,0.118,-1.12,-0.507,1.29,-0.783,-0.709
ACTTACGGGTCAACGAGGTTATAGAACGCGTATA,3.89,5.69,5.34,2.56,6.54,4.21,1.21,3.53
AGTCAAAGTTCACTAGGTAACATAAGATTCAGCT,3.84,4.96,5.9,4.29,3.76,2.08,0.138,4.22
ATCTCTAGGTAAAGACAGTTCAGTGAATGCAAAT,0.886,0.452,0.798,0.247,0.363,1.05,0.425,1.14
TTACCAAAGTGAGCTGAGGTCGTTGATCCAACTC,0.526,0.117,-0.105,-0.0811,0.805,3.02,1.36,1.95
GCAGAGAGGTGAAACGCAGGTAACTCAGGGTGGC,1.31,2.59,1.21,0.025,1.79,2.37,0.0883,-0.369
GCAGACAGGTGAAACGAAGGTAACTCAGGGTGGC,0.36,1.1,0.315,-0.588,0.938,1.42,-0.157,-0.798
ACAGCCAGGTGAGTGAAGGTAACTCAGCTGGACG,-0.424,-0.155,-0.0105,-0.98,-0.177,1.46,-0.534,-0.751
TCTTGTATATCAACAGGAGGTTAAGAAAGATCGA,0.861,0.722,0.592,0.943,1.25,1.18,0.039,0.491
CTCGAAAGGTCGTGCTGAGGTGAGTATACCAAAC,3.29,5.56,4.04,1.92,4.81,4.6,1.38,1.06
ACAGACAGGAGAGTGAAGGTAACTCAGCTGGACG,0.0737,0.0775,0.235,-0.483,0.0394,0.195,0.113,-0.235
